Publication PMC7826789 (International Journal of Molecular Sciences, 2021)

What was measured:
Details in all cases: Compound Concentration (nM):1000
[1] = tested on: TNK1
[2] = tested on: TNK2
[3] = tested on: TNNI3K
[4] = tested on: T1, TRKA
T1 construct: gene NTRK1

[5] = tested on: T2, TRKB
T2 construct: gene NTRK2

[6] = tested on: T3, TRKC
T3 construct: gene NTRK3

[7] = tested on: TRPM6
[8] = tested on: TSSK1B
[9] = tested on: TSSK3
[10] = tested on: TTK
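Also: KINOMEscan scanMAX binding as percent activity remaining versus control; lower means stronger binding.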

NS(=O)(=O)c1ccc(N/N=C2\C(=O)Nc3ccc(C(=O)NCCc4c[nH]cn4)cc32)cc1 [GW300660X]
Percent Control [1]: 100%
Percent Control [2]: 100%
Percent Control [3]: 92%
Percent Control [4]: 20%
Percent Control [5]: 52%
Percent Control [6]: 57%
Percent Control [7]: 100%
Percent Control [8]: 100%
Percent Control [9]: 100%
Percent Control [10]: 11%

Cl.O=C(O[C@H]1CN[C@H](C#Cc2cc3ncnc(Nc4ccc5c(cnn5Cc5ccccc5)c4)c3s2)C1)N1CCOCC1 [GSK200398A]
Percent Control [1]: 99%
Percent Control [2]: 97%
Percent Control [3]: 55%
Percent Control [4]: 70%
Percent Control [5]: 87%
Percent Control [6]: 95%
Percent Control [7]: 96%
Percent Control [8]: 100%
Percent Control [9]: 93%
Percent Control [10]: 100%

Cl.c1ccc(Cc2nc3ccc(Nc4ncnc5ccccc45)cc3[nH]2)cc1 [GR269666A]
Percent Control [1]: 100%
Percent Control [2]: 100%
Percent Control [3]: 84%
Percent Control [4]: 100%
Percent Control [5]: 92%
Percent Control [6]: 100%
Percent Control [7]: 97%
Percent Control [8]: 70%
Percent Control [9]: 100%
Percent Control [10]: 51%

O=C(Nc1n[nH]c2nc(-c3ccc(O)cc3)c(Br)cc12)C1CC1 [SB-725317]
Percent Control [1]: 100%
Percent Control [2]: 100%
Percent Control [3]: 100%
Percent Control [4]: 65%
Percent Control [5]: 100%
Percent Control [6]: 100%
Percent Control [7]: 100%
Percent Control [8]: 100%
Percent Control [9]: 100%
Percent Control [10]: 97%

COc1cc(/C=N/Nc2ncnc3[nH]ncc23)ccc1O [GW578748X]
Percent Control [1]: 100%
Percent Control [2]: 100%
Percent Control [3]: 100%
Percent Control [4]: 42%
Percent Control [5]: 70%
Percent Control [6]: 88%
Percent Control [7]: 95%
Percent Control [8]: 100%
Percent Control [9]: 100%
Percent Control [10]: 68%

NS(=O)(=O)c1ccc(N/N=C2\C(=O)Nc3ccc(Cl)cc32)cc1 [GW280670X]
Percent Control [1]: 100%
Percent Control [2]: 100%
Percent Control [3]: 100%
Percent Control [4]: 43%
Percent Control [5]: 94%
Percent Control [6]: 89%
Percent Control [7]: 100%
Percent Control [8]: 100%
Percent Control [9]: 100%
Percent Control [10]: 40%

Cl.O=S1CCN(Cc2ccc(-c3ccc4ncnc(Nc5ccc(OCc6ccccc6)c(F)c5)c4c3)o2)CC1 [GW576924A]
Percent Control [1]: 100%
Percent Control [2]: 100%
Percent Control [3]: 100%
Percent Control [4]: 100%
Percent Control [5]: 100%
Percent Control [6]: 100%
Percent Control [7]: 92%
Percent Control [8]: 90%
Percent Control [9]: 100%
Percent Control [10]: 100%

NS(=O)(=O)c1ccc(N/N=C2\C(=O)Nc3ccc(C(=O)NCc4ccncc4)cc32)cc1 [GW300657X]
Percent Control [1]: 100%
Percent Control [2]: 100%
Percent Control [3]: 96%
Percent Control [4]: 7.6%
Percent Control [5]: 21%
Percent Control [6]: 37%
Percent Control [7]: 89%
Percent Control [8]: 100%
Percent Control [9]: 89%
Percent Control [10]: 5.5%

COc1cc2ncn(-c3cc(O[C@H](C)c4ccccc4Cl)c(C(N)=O)s3)c2cc1OC [GSK237701A]
Percent Control [1]: 82%
Percent Control [2]: 58%
Percent Control [3]: 100%
Percent Control [4]: 31%
Percent Control [5]: 51%
Percent Control [6]: 59%
Percent Control [7]: 89%
Percent Control [8]: 74%
Percent Control [9]: 39%
Percent Control [10]: 82%

COc1cccc(-n2ncc3c(N/N=C/c4ccncc4)ncnc32)c1 [GW784752X]
Percent Control [1]: 88%
Percent Control [2]: 100%
Percent Control [3]: 51%
Percent Control [4]: 65%
Percent Control [5]: 73%
Percent Control [6]: 85%
Percent Control [7]: 89%
Percent Control [8]: 100%
Percent Control [9]: 90%
Percent Control [10]: 88%

CC1=C(C(=O)Nc2ccc3[nH]ncc3c2)C(c2ccc3ccccc3c2)CC(=O)N1 (stereo not shown) [GSK270822A]
Percent Control [1]: 68%
Percent Control [2]: 62%
Percent Control [3]: 100%
Percent Control [4]: 66%
Percent Control [5]: 73%
Percent Control [6]: 63%
Percent Control [7]: 82%
Percent Control [8]: 97%
Percent Control [9]: 43%
Percent Control [10]: 92%

COc1cccc(-c2c[nH]c3c(N/N=C/c4ccncc4)ncnc23)c1 [GW814408X]
Percent Control [1]: 100%
Percent Control [2]: 100%
Percent Control [3]: 31%
Percent Control [4]: 64%
Percent Control [5]: 100%
Percent Control [6]: 100%
Percent Control [7]: 97%
Percent Control [8]: 98%
Percent Control [9]: 98%
Percent Control [10]: 79%

Nc1ncnc2occ(-c3ccc(NC(=O)Nc4cc(C(F)(F)F)ccc4F)cc3)c12 [GW770249X]
Percent Control [1]: 85%
Percent Control [2]: 100%
Percent Control [3]: 40%
Percent Control [4]: 3%
Percent Control [5]: 1.6%
Percent Control [6]: 0.1%
Percent Control [7]: 100%
Percent Control [8]: 100%
Percent Control [9]: 84%
Percent Control [10]: 61%

COC(=O)Nc1nc2ccc(Oc3ccc(NC(=O)Nc4cc(C(F)(F)F)ccc4F)cc3)cc2s1.Cl [GW693917A]
Percent Control [1]: 37%
Percent Control [2]: 95%
Percent Control [3]: 61%
Percent Control [4]: 4.8%
Percent Control [5]: 6.2%
Percent Control [6]: 4.5%
Percent Control [7]: 73%
Percent Control [8]: 92%
Percent Control [9]: 82%
Percent Control [10]: 80%

CN(C)c1cc2c(Nc3ccc4c(cnn4Cc4ccccc4)c3)ncnc2cn1 [GW282974X]
Percent Control [1]: 93%
Percent Control [2]: 84%
Percent Control [3]: 100%
Percent Control [4]: 65%
Percent Control [5]: 92%
Percent Control [6]: 93%
Percent Control [7]: 92%
Percent Control [8]: 100%
Percent Control [9]: 99%
Percent Control [10]: 87%

CCS(=O)(=O)c1ccc(OC)c(Nc2ncc(-c3cccc(OC)c3)o2)c1 [GW580509X]
Percent Control [1]: 30%
Percent Control [2]: 100%
Percent Control [3]: 100%
Percent Control [4]: 16%
Percent Control [5]: 46%
Percent Control [6]: 67%
Percent Control [7]: 100%
Percent Control [8]: 100%
Percent Control [9]: 100%
Percent Control [10]: 90%

COc1cc(N2CCN(C(C)C)CC2)ccc1Nc1nc(Nc2ccc(F)cc2C(=O)NC[C@@H](O)CO)c2cc[nH]c2n1 [GSK1392956A]
Percent Control [1]: 18%
Percent Control [2]: 67%
Percent Control [3]: 100%
Percent Control [4]: 86%
Percent Control [5]: 91%
Percent Control [6]: 89%
Percent Control [7]: 82%
Percent Control [8]: 42%
Percent Control [9]: 83%
Percent Control [10]: 4.9%

NS(=O)(=O)c1ccc(Nc2ncc(-c3ccccc3)o2)cc1 [GW572399X]
Percent Control [1]: 100%
Percent Control [2]: 100%
Percent Control [3]: 100%
Percent Control [4]: 55%
Percent Control [5]: 72%
Percent Control [6]: 78%
Percent Control [7]: 100%
Percent Control [8]: 100%
Percent Control [9]: 100%
Percent Control [10]: 78%

COc1cc(C=NNc2ncnc3c2cnn3-c2ccccc2)ccc1O [GW513184X]
Percent Control [1]: 67%
Percent Control [2]: 100%
Percent Control [3]: 84%
Percent Control [4]: 66%
Percent Control [5]: 100%
Percent Control [6]: 99%
Percent Control [7]: 100%
Percent Control [8]: 98%
Percent Control [9]: 100%
Percent Control [10]: 100%

COc1ccc(COc2ccc(Cc3cnc(N)nc3N)cc2OC)cc1 [GW632580X]
Percent Control [1]: 73%
Percent Control [2]: 77%
Percent Control [3]: 90%
Percent Control [4]: 4.2%
Percent Control [5]: 0.9%
Percent Control [7]: 89%
Percent Control [8]: 100%
Percent Control [9]: 83%
Percent Control [10]: 85%
